Test results published in the supplement of paper PMC8253809.

Test system: DIPGX7 (H3.3 K27M diffuse intrinsic pontine glioma line)
Assay: growth inhibition (% activity, log2 RLU normalised to DMSO / staurosporine); higher = more growth inhibition
Conditions: 33 µM
Outline: (§1)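 In triplicate, pHGG cell lines and H9-derived neural stem cells were treated for 7 days at 37 °C, 5% CO2 with approved drugs at a single final concentration of about 33 μM, added by pin tool. CellTiter-Glo luminescence, after log2 transformation, was normalised on each plate to % activity between solvent and positive control wells. Growth inhibition is reported as the median across replicates.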

Compound | growth inhibition
C[N+](C)(C)CCCCCCCCCC[N+](C)(C)C | 1.7%
CC(=O)O[C@H]1C[C@@H]2CC[C@@H]3[C@H](CC[C@@]4(C)[C@H]3C[C@H]([N+]3(C)CCCCC3)[C@@H]4OC(C)=O)[C@@]2(C)C[C@@H]1[N+]1(C)CCCCC1 | -0.188%
CN(C)C(=O)Oc1ccc[n+](C)c1 | -0.161%
CN1c2ccccc2C(NCCCCCCC(=O)O)c2ccc(Cl)cc2S1(=O)=O (stereo unspecified) | -0.607%
O=c1[nH]c2ccccc2n1CCCN1CCC(n2c(=O)[nH]c3cc(Cl)ccc32)CC1 | 0.225%
C[N+]1(C)CCCC(OC(=O)C(O)(c2ccccc2)c2ccccc2)C1 (stereo unspecified) | -0.262%
CNC1CC(N)C(O)C(OC2OC(CO)C(O)C3OC4(OC(C(N)CO)C(O)C(O)C4O)OC23)C1O (stereo unspecified) | 0.134%
CN1C(=O)CCS(=O)(=O)C1c1ccc(Cl)cc1 (stereo unspecified) | 0.531%
CN(C)C(=O)Oc1cccc([N+](C)(C)C)c1 | -0.239%
CCC1=C[C@H]2CN3CCc4c([nH]c5ccccc45)[C@](C(=O)OC)(C2)[C@H]13 | -1.78%
NCC(O)c1ccc(O)cc1 (stereo unspecified) | 0.265%
CCCN1C[C@H](CSC)C[C@@H]2c3cccc4[nH]cc(c34)C[C@H]21 | -0.373%
CN1C(=O)COc2c(C(=O)NC3CN4CCC3CC4)cc(Cl)cc21 (stereo unspecified) | 1.36%
Cn1c(CCCC(=O)O)nc2cc(N(CCCl)CCCl)ccc21 | 2.34%
CC(=O)OC12COC1CC(O)C1(C)C(=O)C(O)C3=C(C)C(O)CC(O)(C(OC(=O)c4ccccc4)C21)C3(C)C (stereo unspecified) | 4.76%
CC(=O)OC1CN2CCC1CC2 (stereo unspecified) | 0.391%
CC[C@@]1(O)C(=O)OCc2c1cc1n(c2=O)Cc2cc3ccccc3nc2-1 | 11.4%
C/C=C(\C)C(=O)N[C@@H](c1ccccc1)[C@@H](O)C(=O)O[C@H]1C[C@@]2(O)[C@@H](OC(=O)c3ccccc3)[C@@H]3[C@]4(OC(C)=O)CO[C@@H]4C[C@H](O)[C@@]3(C)C(=O)[C@H](OC(C)=O)C(=C1C)C2(C)C | 8.08%
CCOC(=O)c1cncn1[C@H](C)c1ccccc1 | 2.54%

Compound | growth inhibition
O=C(O[C@H]1C[C@H]2CC[C@@H](C1)[N+]21CCCC1)C(O)(c1ccccc1)c1ccccc1 | -0.848%
NCCc1c[nH]c2ccc(O)cc12 | -2.87%
CCC1(c2ccc(N)cc2)CCC(=O)NC1=O (stereo unspecified) | 0.848%
N.N.[Cl][Pt][Cl] | 0.191%
C[N+]1(C)[C@@H]2C[C@@H](OC(=O)[C@H](CO)c3ccccc3)C[C@H]1[C@@H]1O[C@@H]12 | 0.707%
CN1C2CC(O)CC1C1OC12 (stereo unspecified) | -1.33%
C=CC[C@]1(O)CC[C@H]2[C@@H]3CCC4=CC(=O)CCC4=C3C=C[C@@]21C | -0.403%
CCC(COC(=O)c1cc(OC)c(OC)c(OC)c1)(c1ccccc1)N(C)C (stereo unspecified) | 26.9%
CCCCCCCCCCCCCCCC[n+]1ccccc1 | 62.7%
CC[C@@H](C(N)=O)N1CCCC1=O | 0.427%
Cc1cc(O)ccc1Cl | 0.716%
OC(c1ccccc1)(c1ccccc1)C1CCNCC1 | -0.982%
Cc1cccc(C)c1NC1=NCCCS1 | -0.135%
COc1ccc(C(=O)N2CCCC2=O)cc1 | 2.24%
N[C@@H]1C[C@H]1c1ccccc1.N[C@H]1C[C@@H]1c1ccccc1 | 2.09%
COC(=O)C1=CCCN(C)C1 | 0.892%
C=CCN.ClCC1CO1 (stereo unspecified) | 1.62%
O=P1(NCCCl)OCCCN1CCCl (stereo unspecified) | 5.61%
CN(C)C1C(=O)C(C(N)=O)=C(O)C2(O)C(=O)C3=C(O)c4c(O)cccc4C(C)(O)C3CC12 (stereo unspecified) | 0.404%

Test system: DIPGX9 (diffuse intrinsic pontine glioma line)
Assay: as above
Conditions: 33 µM
Outline: as §1

Compound | growth inhibition
C[N+](C)(C)CCCCCCCCCC[N+](C)(C)C | 1.41%
CC(=O)O[C@H]1C[C@@H]2CC[C@@H]3[C@H](CC[C@@]4(C)[C@H]3C[C@H]([N+]3(C)CCCCC3)[C@@H]4OC(C)=O)[C@@]2(C)C[C@@H]1[N+]1(C)CCCCC1 | 0.99%
CN(C)C(=O)Oc1ccc[n+](C)c1 | 0.978%
CN1c2ccccc2C(NCCCCCCC(=O)O)c2ccc(Cl)cc2S1(=O)=O (stereo unspecified) | 0.503%
O=c1[nH]c2ccccc2n1CCCN1CCC(n2c(=O)[nH]c3cc(Cl)ccc32)CC1 | -0.635%
C[N+]1(C)CCCC(OC(=O)C(O)(c2ccccc2)c2ccccc2)C1 (stereo unspecified) | 0.527%
CNC1CC(N)C(O)C(OC2OC(CO)C(O)C3OC4(OC(C(N)CO)C(O)C(O)C4O)OC23)C1O (stereo unspecified) | 3.12%
CN1C(=O)CCS(=O)(=O)C1c1ccc(Cl)cc1 (stereo unspecified) | 1.13%
CN(C)C(=O)Oc1cccc([N+](C)(C)C)c1 | -1.38%
CCC1=C[C@H]2CN3CCc4c([nH]c5ccccc45)[C@](C(=O)OC)(C2)[C@H]13 | -1.01%
NCC(O)c1ccc(O)cc1 (stereo unspecified) | -0.182%
CCCN1C[C@H](CSC)C[C@@H]2c3cccc4[nH]cc(c34)C[C@H]21 | -0.427%
CN1C(=O)COc2c(C(=O)NC3CN4CCC3CC4)cc(Cl)cc21 (stereo unspecified) | 3.07%
Cn1c(CCCC(=O)O)nc2cc(N(CCCl)CCCl)ccc21 | 11.2%
CC(=O)OC12COC1CC(O)C1(C)C(=O)C(O)C3=C(C)C(O)CC(O)(C(OC(=O)c4ccccc4)C21)C3(C)C (stereo unspecified) | 9.41%
CC(=O)OC1CN2CCC1CC2 (stereo unspecified) | 1.28%
CC[C@@]1(O)C(=O)OCc2c1cc1n(c2=O)Cc2cc3ccccc3nc2-1 | 14.7%
C/C=C(\C)C(=O)N[C@@H](c1ccccc1)[C@@H](O)C(=O)O[C@H]1C[C@@]2(O)[C@@H](OC(=O)c3ccccc3)[C@@H]3[C@]4(OC(C)=O)CO[C@@H]4C[C@H](O)[C@@]3(C)C(=O)[C@H](OC(C)=O)C(=C1C)C2(C)C | 23.2%
CCOC(=O)c1cncn1[C@H](C)c1ccccc1 | 2.62%

Compound | growth inhibition
O=C(O[C@H]1C[C@H]2CC[C@@H](C1)[N+]21CCCC1)C(O)(c1ccccc1)c1ccccc1 | -3.62%
NCCc1c[nH]c2ccc(O)cc12 | -2.24%
CCC1(c2ccc(N)cc2)CCC(=O)NC1=O (stereo unspecified) | 0.885%
N.N.[Cl][Pt][Cl] | 0.402%
C[N+]1(C)[C@@H]2C[C@@H](OC(=O)[C@H](CO)c3ccccc3)C[C@H]1[C@@H]1O[C@@H]12 | 0.849%
CN1C2CC(O)CC1C1OC12 (stereo unspecified) | 0.803%
C=CC[C@]1(O)CC[C@H]2[C@@H]3CCC4=CC(=O)CCC4=C3C=C[C@@]21C | 1.01%
CCC(COC(=O)c1cc(OC)c(OC)c(OC)c1)(c1ccccc1)N(C)C (stereo unspecified) | 2.8%
CCCCCCCCCCCCCCCC[n+]1ccccc1 | 52.2%
CC[C@@H](C(N)=O)N1CCCC1=O | -0.877%
Cc1cc(O)ccc1Cl | -0.222%
OC(c1ccccc1)(c1ccccc1)C1CCNCC1 | -0.0248%
Cc1cccc(C)c1NC1=NCCCS1 | -0.817%
COc1ccc(C(=O)N2CCCC2=O)cc1 | 0.251%
N[C@@H]1C[C@H]1c1ccccc1.N[C@H]1C[C@@H]1c1ccccc1 | -0.549%
COC(=O)C1=CCCN(C)C1 | 1.35%
C=CCN.ClCC1CO1 (stereo unspecified) | 1.51%
O=P1(NCCCl)OCCCN1CCCl (stereo unspecified) | 0.389%
CN(C)C1C(=O)C(C(N)=O)=C(O)C2(O)C(=O)C3=C(O)c4c(O)cccc4C(C)(O)C3CC12 (stereo unspecified) | -0.553%
